Test results: PubChem BioAssay (NCI)
About 83,000 compounds went through this panel and 20% of them were active in at least one assay; those are over-represented in the sample as a whole.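 96-well plates, one dose, 48 hours. Percent growth reported; active if below 10.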 Calls of active or inactive are those of the source.

Each compound was assayed on MDA-MB-468 breast (assay: NCI-60 one-dose screen, 48 h (100 = growth as untreated, 0 = no growth, -100 = all killed)). Settings: 10 µM unless noted.
With `Cc1ccc(C(=O)Nc2cccc(C#Cc3cccc4[nH]nc(N)c34)c2)cc1C(F)(F)F` the growth was 95.6% (inactive).
For `Cc1ccc(-c2nc3ccccc3c(=O)n2/N=C/c2cccc3ccccc23)cc1`, the growth was 80.9% (inactive).
In the case of `O=C(/C(=C/c1ccccc1)CN1CCCCC1)c1ccccc1`, the growth is reported as -72.8% (active).
In the case of `O=C(CSc1nc(-c2ccc(Cl)cc2)cn1-c1ccc(Cl)cc1)c1ccc(Br)cc1`, the growth is reported as 81.3% (inactive).
With `COc1ccc2c(c1)c(/C=N/Nc1ccnc3cc(Cl)ccc13)cn2C` the growth was -87.3% (active).
For `OCCN1CCCN(CCCN2c3ccccc3Sc3ccc(C(F)(F)F)cc32)CC1`, the growth was 39.6% (inactive).
For `CC1(C)CNC(=O)N1`, the growth was 98.2% (inactive).
For `Clc1ccc2c(Nc3ccc4oc(NCCN5CCCC5)nc4c3)ccnc2c1`, the growth was 70.6% (inactive).
For `CC/C(=N\Nc1nc2ccccc2n1C)c1ccccn1`, the growth was -14.5% (active).
`CC(=O)Oc1ccc(C(OC(C)=O)OC(C)=O)cc1` was tested, and the growth was 109% (inactive).
`CCCn1cnc2c(c1=N)C(c1ccc(Cl)cc1)c1sc3c(F)cccc3c1O2` (stereo not given) was tested, and the growth was 42.4% (inactive).
In the case of `COc1cc(OC)cc(-c2cc(-c3c[nH]c4ccccc34)nc(-c3c[nH]c4ccccc34)c2C#N)c1`, the growth is reported as 92.2% (inactive).
In the case of `COc1cc(C2CC(=O)Nc3c2ccc2ccccc32)cc(Br)c1OC` (stereo not given), the growth is reported as -34.3% (active).
For `Cn1ccnc1C(=O)/C=C/c1ccc(CC(=O)Nc2ccc(F)cc2)cc1`, the growth was -4.62% (active).
For `O=S(=O)(CC(O)(c1ccccc1)c1ccccc1)CC(O)(c1ccccc1)c1ccccc1`, the growth was 77.4% (inactive).
For `CCOc1ccccc1Cn1ccnc1CCc1c(Cl)c(O)cc(O)c1C(=O)OC`, the growth was 106% (inactive).
With `OCCCc1ccccc1` the growth was 104% (inactive).
With `CCCCCCCCCCSc1ncnc2nc[nH]c12` the growth was 8.95% (active).
With `O=C1C=CC(=O)N1C1c2ccccc2-c2ccccc21` the growth was 66.9% (inactive).
For `CCc1cccc(CC)c1NC(=O)c1sc2nc3c(cc2c1N)CCCC3`, the growth was 79.3% (inactive).
With `OC1(c2ccc(Cl)c(C(F)(F)F)c2)CCN(CCCC(c2ccc(F)cc2)c2ccc(F)cc2)CC1` the growth was -86% (active).
For `O=[N+]([O-])c1cccc(SSc2cccc([N+](=O)[O-])c2)c1`, the growth was 109% (inactive).
With `O=[N+]([O-])c1ccc(Sc2nc(Cl)nc(NC3CCCC3)n2)cc1` the growth was -46.5% [100 µM] (active).
For `Cc1c(C(=O)NO)sc2ncnc(Nc3ccc(NC(=S)Nc4ccccc4)cc3)c12`, the growth was 104% (inactive).
`COc1ccccc1-n1c(SCc2cc(OC)c(OC)c(OC)c2)nc2ccc(Cl)cc2c1=O` was tested, and the growth was 21.5% (inactive).
In the case of `COc1cc(-c2nc(C(=O)NCC(=O)O)nn2-c2ccc(Cl)cc2)cc(OC)c1OC`, the growth is reported as 113% (inactive).
With `COC(=O)c1nc(-c2ccccc2)oc1S(=O)(=O)N1CCCC(C)C1` (stereo not given) the growth was 29.2% (inactive).
In the case of `CCC(C)C1NC(=O)C(CC(C)C)NC(=O)C(C)NC(=O)C(C(C)C)NC(=O)C(CCCCN)NC(=O)C(CC(C)C)NC(=O)C(C(C)C)NC(=O)[C@H](C)NC(=O)C(C(C)CC)NC(=O)C(CCCN=C(N)N)NC(=O)C(CCCCN)NC(=O)C(CCCN=C(N)N)NC(=O)C(CCCCN)NC(=O)C([C@H](C)CC)NC(=O)C(CCCCN)NC1=O` (stereo not given in full), the growth is reported as -4.06% (active).
With `COc1ccc(/C=N/C2=NNC(C)(c3ccccc3O)N2C(Cc2c[nH]c3ccccc23)C(=O)O)cc1` (stereo not given) the growth was -3.81% (active).
With `COc1ccc(-c2cc(/C=C3\C(=O)Nc4cc(Cl)ccc43)[nH]n2)cc1OC` the growth was 65.5% (inactive).
With `CCCCCCCCCCCCCCCC1=NC(C)(C)CN1C(C)C` the growth was -58.8% (active).
For `COc1cccc(N=Nc2cccc(OC)c2)c1`, the growth was 87.2% (inactive).
In the case of `O=c1ccc(N=Nc2ccc([N+](=O)[O-])cc2)ccc1O`, the growth is reported as -15.7% (active).
For `COc1cc(N=C2C(=O)N(Cc3ccccc3)c3ccccc32)cc(OC)c1OC`, the growth was 103% (inactive).
For `Cc1cc(C)n(-c2nnc3n2N=C(c2ccc(-c4ccccc4)cc2)CS3)n1`, the growth was -5.89% (active).
For `CC(C)(C)OC(=O)Nc1ccc2c(c1)C(NC(=O)Nc1cccc(C#N)c1)CC(C)(C)O2` (stereo not given), the growth was -5.73% (active).
For `CSc1ccc(N(C)c2nc(C)nc3c2CCC3)cc1`, the growth was 46.8% (inactive).
For `Cc1cc(=O)c2c(C)ccc(C)c2[nH]1`, the growth was 96.8% (inactive).
For `COc1cc2nc(Nc3cccc(NC(C)=O)c3)nc(N)c2cc1OC`, the growth was 88.8% (inactive).
`COC(=O)CC[C@@H]1O[C@@H](c2cccc(C(F)(F)F)c2)[C@@H](O)[C@H]1O` was tested, and the growth was 89% (inactive).
